Screening data: PubChem, The Scripps Research Institute Molecular Screening Center
CHO-K1 Ca antag: M1 antagonist counterscreen hit in parental CHO-K1 cells; ATP-induced calcium, Fluo-8 fluorescence; hit rate 0.6% among 360,000; inhibition, % at 3 µM; AID 602250;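 active means inhibition above a per-plate cutoff, the plate's mean sample inhibition plus 3 SD, cut at about 24% in these data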;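 further: 0% = DMSO plus EC80 ATP and 100% = DMSO alone without ATP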
M1 ag parental: M1 agonist counterscreen hit in parental CHO-K1 cells | activation, % at 3 µM | Fluo-8 calcium fluorescence; scaled to maximal ATP response, vehicle zero | hit rate 0.48% among 360,000; in the data active means activation above about 15%;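 further: untransfected CHO-K1 host cells lacking M1 receptor as counterscreen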
CHO-K1 Ca PAM: M1 PAM counterscreen hit in parental CHO-K1 cells | ATP EC20, Fluo-8 calcium fluorescence; 0% at ATP EC20, 100% at ATP max | activation, % at 3 µM | hit rate 0.02% among 360,000 | AID 602247;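 active means activation above the run cutoff, the mean activation of all test compounds plus 3 SD, cut at about 40% in these data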;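 further: peak over basal fluorescence ratio in a 140 s read after ATP addition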
M1 ag: human M1 muscarinic receptor agonism. CHO-K1 hM1, Fluo-8 calcium fluorescence, agonist mode; 0% DMSO, 100% acetylcholine EC100. activation, % at 3 µM. hit rate 0.33% among 360,000. AID 588814;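 active means activation above the run's mean compound activation plus 3 SD, cut at about 16% in these data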;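 further: peak over basal fluorescence ratio within a 140 s kinetic read after compound addition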
Target sequence (P11229 whole entry, looked up): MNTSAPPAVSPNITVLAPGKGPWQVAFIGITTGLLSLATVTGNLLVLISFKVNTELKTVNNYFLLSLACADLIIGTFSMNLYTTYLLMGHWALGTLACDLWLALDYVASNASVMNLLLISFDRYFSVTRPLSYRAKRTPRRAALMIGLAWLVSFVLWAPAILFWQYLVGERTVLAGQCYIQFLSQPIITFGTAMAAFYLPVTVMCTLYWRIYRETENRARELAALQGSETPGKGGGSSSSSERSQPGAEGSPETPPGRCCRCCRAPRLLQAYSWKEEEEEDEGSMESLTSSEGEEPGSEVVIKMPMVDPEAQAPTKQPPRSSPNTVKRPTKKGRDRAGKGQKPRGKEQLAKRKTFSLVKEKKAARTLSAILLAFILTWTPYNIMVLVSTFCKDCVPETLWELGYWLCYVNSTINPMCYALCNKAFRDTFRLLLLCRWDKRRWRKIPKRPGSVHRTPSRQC
M1 antag: antagonists of human M1 muscarinic receptor | P11229 | CHO-K1 hM1, Fluo-8 calcium fluorescence, ACh EC80 antagonist | inhibition, % at 3 µM | hit rate 1.3% among 360,000;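 active means percent inhibition above its own plate's cutoff, namely the mean of that plate's compound wells plus 3 SD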;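 further: peak over basal fluorescence ratio during 140 s after agonist addition; 0% = ACh EC80 plus DMSO and 100% = DMSO alone without agonist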
CHRM1 PAM: potentiates human M1 receptor response to acetylcholine. P11229. CHO-K1 hM1, Fluo-8 calcium fluorescence, ACh EC20; 0% = ACh EC20, 100% = maximal ACh. activation, % at 3 µM. hit rate 0.088% among 360,000. AID 588819; in the data active means activation above about 19%, passing the limit was not always enough
* marks the source's active call; other numbers are inactive results. The list is not random: actives were taken first. Their share in the collection is about 2.3%.

`Cc1ccc2c(c1)nnn2C1CCN(S(C)(=O)=O)CC1` gave CHO-K1 Ca antag 24*, M1 ag parental 0, CHO-K1 Ca PAM -6, M1 ag 0, M1 antag 2 and CHRM1 PAM 9.
Screening O=S(=O)(c1ccc2nc(N3CCN(c4ccccc4F)CC3)ccc2c1)N1CCCCC1 returned CHO-K1 Ca antag 25*, M1 ag parental 2, CHO-K1 Ca PAM -6, M1 ag -1, M1 antag 3 and CHRM1 PAM -3.
Screening CCc1ccc(N=Nc2ccc(O)c3[nH]cnc23)cc1 returned CHO-K1 Ca antag 18, M1 ag parental 13, CHO-K1 Ca PAM -15, M1 ag 14, M1 antag 40* and CHRM1 PAM -15.
CCOC(=O)N1CCN(c2ncnc3c2[nH]c2ccc(OC)cc23)CC1 was read as CHO-K1 Ca antag 4, M1 ag parental 1, CHO-K1 Ca PAM -2, M1 ag 2, M1 antag 4 and CHRM1 PAM 9.
Screening c1ccc(Cc2noc(CN3CCC(CN4CCOCC4)CC3)n2)cc1 returned CHO-K1 Ca antag -8, M1 ag parental 0, CHO-K1 Ca PAM -2, M1 ag -8, M1 antag 19 and CHRM1 PAM -12.
Cn1c(CNC(=O)c2ccc3c(c2)OCO3)nnc1SCC(=O)Nc1ccc(F)cc1F was read as CHO-K1 Ca antag -7, M1 ag parental -1, CHO-K1 Ca PAM -2, M1 ag -10, M1 antag -14 and CHRM1 PAM 11.
Screening Cc1cc(/C=C(\C#N)C(N)=O)c(C)n1-c1ccc(N2CCOCC2)c([N+](=O)[O-])c1 returned CHO-K1 Ca antag 19, M1 ag parental 13, CHO-K1 Ca PAM 12, M1 ag 34*, M1 antag 14 and CHRM1 PAM -4.
For N#Cc1c(NC(=O)CSc2nc3ccccc3s2)sc2c1CCCC2 the results were CHO-K1 Ca antag -4, M1 ag parental 0, CHO-K1 Ca PAM 15, M1 ag -5, M1 antag 0 and CHRM1 PAM 3.
For CC(=O)c1ccc(NC(=O)Nc2cccc(Cl)c2)cc1 the results were CHO-K1 Ca antag 34*, M1 ag parental 13, CHO-K1 Ca PAM -5, M1 ag 11, M1 antag 27* and CHRM1 PAM -19.
`CC(C)(C)Nc1nc2nonc2nc1NC(C)(C)C` gave CHO-K1 Ca antag -1, M1 ag parental 16*, CHO-K1 Ca PAM 12, M1 ag 2, M1 antag 9 and CHRM1 PAM -9.
For COC(CNC(=O)c1ccc2c(c1)ncn2-c1ccc(C)cc1C)OC the results were CHO-K1 Ca antag -1, M1 ag parental 18*, CHO-K1 Ca PAM -2, M1 ag -5, M1 antag -5 and CHRM1 PAM 9.
For CC(C)Oc1ccc(S(=O)(=O)N2CCOCC2)cc1NC(=O)CSc1nnc(C2CC2)n1C the results were CHO-K1 Ca antag -7, M1 ag parental 0, CHO-K1 Ca PAM -5, M1 ag -4, M1 antag 5 and CHRM1 PAM -2.
Screening CSc1nnc2c3ccccc3n(CCc3ccccc3)c2n1 returned CHO-K1 Ca antag 19, M1 ag parental 0, CHO-K1 Ca PAM -7, M1 ag 0, M1 antag 3 and CHRM1 PAM 4.
`O=C(CN1CCCCC1)N1N=C(c2cccs2)CC1c1cccs1` (stereo not given) gave CHO-K1 Ca antag -2, M1 ag parental 0, CHO-K1 Ca PAM 17, M1 ag -9, M1 antag 97* and CHRM1 PAM -26.
`CC(C)(CO)CNC(=O)CCc1nnc(C2(c3ccc(Cl)cc3)CCC2)o1` gave CHO-K1 Ca antag 4, M1 ag parental 0, CHO-K1 Ca PAM -1, M1 ag -4, M1 antag 1 and CHRM1 PAM 3.
CCC(=O)/C=C1/Sc2ccccc2N1CC was read as CHO-K1 Ca antag 0, M1 ag parental -1, CHO-K1 Ca PAM 16, M1 ag -7, M1 antag -19 and CHRM1 PAM 1.
COc1cccc(NC(=O)Nc2cccs2)c1 was read as CHO-K1 Ca antag 3, M1 ag parental 4, CHO-K1 Ca PAM 6, M1 ag 1, M1 antag -3 and CHRM1 PAM 1.
For Cn1c2ccccc2c(=O)c2c(=O)n(C3CCCCC3)c(-c3ccco3)nc21 the results were CHO-K1 Ca antag -3, M1 ag parental 24*, CHO-K1 Ca PAM 25, M1 ag 19*, M1 antag 1 and CHRM1 PAM 0.
Screening CCn1c(C)cc2c(c1=O)C(c1ccc3c(c1)OCO3)C(C#N)=C(N)O2 (stereo not given) returned CHO-K1 Ca antag -2, M1 ag parental 0, CHO-K1 Ca PAM 0, M1 ag -15, M1 antag 66* and CHRM1 PAM -34.
Screening CCOc1ncccc1C(=O)OCC(=O)c1ccc(Br)s1 returned CHO-K1 Ca antag -10, M1 ag parental -1, CHO-K1 Ca PAM 14, M1 ag 5, M1 antag -10 and CHRM1 PAM 18.
Cc1nnc(NC(=O)c2ccc3ccccc3n2)s1 was read as CHO-K1 Ca antag 5, M1 ag parental 20*, CHO-K1 Ca PAM 13, M1 ag -2, M1 antag 20 and CHRM1 PAM -1.
`CC(=O)c1cccc(NC(=O)C(C)OC(=O)c2cccc(S(=O)(=O)N3CCN(C)CC3)c2)c1` (stereo not given) gave CHO-K1 Ca antag -10, M1 ag parental 1, CHO-K1 Ca PAM 0, M1 ag 68*, M1 antag 71* and CHRM1 PAM -24.
Screening COc1ccccc1NS(=O)(=O)c1cccc(NC(=O)Nc2ccc(Cl)cc2)c1 returned CHO-K1 Ca antag 38*, M1 ag parental 14, CHO-K1 Ca PAM -9, M1 ag 3, M1 antag 44* and CHRM1 PAM -21.
COc1cc(/C=N/NC(=O)C(=O)/C=C2\NC3(CCCC3)Cc3ccccc32)ccc1O was read as CHO-K1 Ca antag 7, M1 ag parental 13, CHO-K1 Ca PAM 14, M1 ag 22*, M1 antag -4 and CHRM1 PAM 9.
`CCN(c1cccc(C)c1)S(=O)(=O)c1ccc2c3c(cccc13)C(=O)N2` gave CHO-K1 Ca antag 28*, M1 ag parental 1, CHO-K1 Ca PAM -8, M1 ag -3, M1 antag 6 and CHRM1 PAM 0.
CCOc1ccc(C2C(C#N)=C(N)Oc3cc(C)n(Cc4ccco4)c(=O)c32)cc1OC (stereo not given) was read as CHO-K1 Ca antag 5, M1 ag parental 0, CHO-K1 Ca PAM -3, M1 ag -1, M1 antag -5 and CHRM1 PAM 6.
Screening COc1ccc2c(COC(=O)CNS(=O)(=O)c3ccccc3)cc(=O)oc2c1 returned CHO-K1 Ca antag -13, M1 ag parental 2, CHO-K1 Ca PAM 7, M1 ag -4, M1 antag 5 and CHRM1 PAM 0.
